The text below walks through data of PubChem BioAssay AID372 (MTDP, 2006).

Screen size: about 100,000 compounds; about 770 (0.77%) were called active. Shown is part of a subset that was picked to be rich in actives. Unmarked numbers belong to inactive results. No stated cut-off is given here; in the data, active means inhibition above about 50%; inactive means the rest.

This assay has as its target Gag-Pol polyprotein (Human immunodeficiency virus type 1 group M subtype B (isolate HXB2)) (UniProt P04585). In words: RNase H inhibition, HIV 1 Gag Pol polyprotein, FRET biochemical assay, screening (AID 372). The conditions noted are these: HIV-1 RT RNase H, FRET RNA/DNA substrate fluorescence; at 10 µM; hits give high values.
In general, inhibition refers to the percentage by which the read-out fell short of the control. `O=C1C2C3C=CC(CC3)C2C(=O)N1/N=C/c1ccccc1O` (stereo unspecified): the inhibition was 0%.

With `CC(=O)Oc1ccc(C(=O)Nc2ccc(C)cc2C(=O)O)cc1`, the inhibition is 4%.

Consider `O=C1NC(=S)NC(=O)C1=Cc1ccc(-c2ccc(Cl)cc2[N+](=O)[O-])o1`, for which the inhibition was 42%.

As to `CCc1c(C)c(C#N)c2nc3ccccc3n2c1Nc1ccc(N(CC)CC)cc1`, the inhibition was 30%.

Turning to `O=C(Nc1ccc2oc(-c3ccc(F)cc3)nc2c1)c1ccc2c(c1)OCCO2`, the inhibition was 51% (active).

With `CSc1nc(C)c(C(C)=O)cc1C#N`, the inhibition was 13%.

Turning to `O=C(Nc1ccc(F)cc1)c1sc2cc(Cl)ccc2c1Cl`, the inhibition was 6%.

Turning to `C=CCNc1nc(-c2ccc(Cl)cc2)nc2ccccc12`, the inhibition is 8%.

On to `Cc1cc(NS(=O)(=O)c2ccc(NC(=S)NC(=O)c3ccc(Br)cc3)cc2)no1`, for which the inhibition is 1%.

For `Nc1cc(=O)[nH]c(SCC(=O)c2ccc(O)c(O)c2)n1`, the inhibition is 8%.

Regarding `COc1ccc2oc(=O)c(-c3csc(Nc4ccccc4Br)n3)cc2c1`, the inhibition was 8%.

As to `O=C1NC(=S)N/C1=C\c1ccc(-c2cc([N+](=O)[O-])ccc2Br)o1`, the inhibition was 50% (active).

Regarding `O=C(COc1ccc(Cl)cc1)Nc1ccc2oc(-c3ccc(Cl)cc3)nc2c1`, the inhibition was 54% (active).

With `COc1cccc(/C=C2/SC(=O)N(CNc3ccc(Br)cc3C)C2=O)c1`, the inhibition is 58% (active).

Regarding `COc1cc(C2C(C(=O)/C=C/c3ccccc3)=C(O)C(=O)N2c2ccccn2)ccc1O` (stereo unspecified), the inhibition was 6%.

With `COC(=O)C1=C(C(=O)OC)SC(=C2C(=S)C(C)(C)Nc3ccc(C)cc32)S1`, the inhibition is 28%.

For the compound `COC(=O)CCCCCN1C(=O)c2ccccc2C1=O`, the inhibition was 6%.

In the case of `COc1cc(/C=C2\SC(=S)NC2=O)ccc1OCCOc1ccccc1Cl`, the inhibition is 51% (active).

Regarding `COc1ccc(C2CC(=O)C3=C(C2)NC(C)=C(C(=O)OCc2ccccc2)C3c2cc(OC)c(OC)c(OC)c2)cc1` (stereo unspecified), the inhibition was 10%.

For `CC1=C(C#N)C(=O)NC(=O)/C1=C\c1ccc(-c2ccc(Cl)c(Cl)c2)o1`, the inhibition was 50% (active).

As for `O=C1Nc2ccccc2NC1C1OC(c2ccccc2)=CC1=O` (stereo unspecified), the inhibition was 0%.

Take `Clc1ccc(Oc2sc(Nc3cccc(Cl)c3)nc2-c2ccccc2)cc1`: the inhibition is 21%.

In the case of `CCN1C(=O)C(=Cc2ccc(O)cc2)C(=O)NC1=S`, the inhibition was 4%.

`C=CCN1C(=O)/C(=C\c2ccc(I)o2)C(=O)NC1=S`: the inhibition is 27%.

Consider `Cc1cc2ncn(CC(O)COc3ccc(C(=O)O)cc3)c2cc1C` (stereo unspecified), for which the inhibition is 0%.

For the compound `O=C(N/N=C/c1ccccc1[N+](=O)[O-])c1cc(O)cc(O)c1`, the inhibition was 3%.

Regarding `Cc1ccc(C2(C)N(O)C(C)C(c3ccccc3)=[N+]2[O-])cc1` (stereo unspecified), the inhibition is 0%.

`COC(=O)C1=C(C)N(Cc2ccccc2)C(=O)/C1=C\c1cccs1`: the inhibition was 4%.

Turning to `Cc1ccc(-c2n[nH]c(=S)n2N=Cc2ccc(-c3ccccc3)cc2)cc1`, the inhibition is 56% (active).

Consider `Cc1cc([N+](=O)[O-])ccc1-c1ccc(C(=O)Nc2ccc3oc(-c4ccccc4)nc3c2)o1`, for which the inhibition was 15%.

Take `Cc1nnc(Nc2ccc3c(c2)ncn3C)c2ccccc12`: the inhibition was 0%.

Regarding `COc1ccc(C(=O)COC(=O)c2ccc(N3C(=O)C4C5C=CC(C6CC56)C4C3=O)cc2)cc1` (stereo unspecified), the inhibition is 9%.

In the case of `CSCCC(NC(=O)c1ccccc1)C(=O)OCC(=O)Nc1cc(C)on1` (stereo unspecified), the inhibition is 11%.

On to `O=S(=O)(N=C1C(Cl)=C(Cl)C(=NS(=O)(=O)c2ccccc2)C(Cl)=C1Cl)c1ccccc1`, for which the inhibition was 31%.

On to `CCc1c(C)sc(NC(=O)c2cccc(Br)c2)c1C(=O)OC`, for which the inhibition was 16%.

Consider `COC(=O)CSc1nc(N)c(C#N)c(-c2ccc(O)cc2)c1C#N`, for which the inhibition was 2%.

Consider `Cc1cc(C=O)c(C)n1-c1cccc([N+](=O)[O-])c1`, for which the inhibition was 6%.

Take `O=Cc1cccc(OCc2ccc(Cl)cc2Cl)c1`: the inhibition was 32%.

Regarding `Cc1cc2nc(-c3ccc(Cl)c(NC(=O)c4cc([N+](=O)[O-])ccc4Cl)c3)oc2cc1C`, the inhibition is 8%.

For the compound `O=C(Cc1ccc(Cl)cc1)Nc1ccc(-c2nc3cc(Cl)cc(Cl)c3o2)cc1`, the inhibition is 50% (active).

Turning to `CC1=NN(c2nc(-c3ccc(Cl)cc3)cs2)C(=O)/C1=C\c1ccc2c(c1)OCO2`, the inhibition was 57% (active).

With `Cc1ccc(S(=O)(=O)Oc2cccc(/C=C3\SC(=S)NC3=O)c2)cc1`, the inhibition is 53% (active).

As to `Cc1ccc(C)c(NC(=S)NC(=O)c2ccc(C)c([N+](=O)[O-])c2)c1`, the inhibition is 33%.

As for `CCCCOC(=O)c1cccc(-c2ccc(/C=C3\C(=O)N(c4ccc(S(N)(=O)=O)cc4)N=C3C)o2)c1`, the inhibition is 39%.

Consider `COc1ccc(/C=C2\SC(=S)NC2=O)c(OC)c1OC`, for which the inhibition is 0%.

Consider `O=C(Nc1cccc(Cl)c1)OCCOc1cccc(F)c1`, for which the inhibition is 58% (active).

For `CC(=O)c1cccc(NC(=O)c2ccc(OC3CSC3)cc2)c1`, the inhibition is 8%.

Consider `O=C(/C=C/c1ccc(F)cc1)Nc1cccc2cccnc12`, for which the inhibition is 7%.

Consider `O=C1/C(=C\c2ccc(O)cc2)SC(=S)N1c1ccc(F)cc1`, for which the inhibition is 37%.

As for `CCSc1nnc(NC(=O)c2cnccn2)s1`, the inhibition is 57% (active).

`N=C1/C(=C/c2ccc(-c3ccccc3)o2)C(=O)N=C2SC(c3ccccc3)=NN12`: the inhibition is 2%.

For `Oc1c(C=Nc2cccc3nsnc23)cc(Br)c2ccccc12`, the inhibition is 5%.

`Cc1ccc(S(=O)(=O)Oc2ccc(/C=C3\SC(=S)NC3=O)cc2)cc1`: the inhibition was 29%.

As to `CCc1cc(CC)c(Cc2c(CC)cc(CC)c(/C=N/NC(N)=O)c2CC)c(CC)c1/C=N/NC(N)=O`, the inhibition was 50% (active).

Regarding `CCOc1ccc(C(=O)NC(=S)Nc2ccc(Cl)c(-c3nc4ccc(C)cc4o3)c2)cc1Cl`, the inhibition was 18%.

Consider `CCC(Oc1ccccc1)C(=O)Nc1cc(Cl)ccc1Cl` (stereo unspecified), for which the inhibition was 40%.

On to `CCOC(=O)c1c(NC(=O)Cc2cccs2)sc(C(=O)Nc2cc(C(F)(F)F)ccc2Cl)c1C`, for which the inhibition is 16%.

In the case of `O=C(/C=C/c1ccco1)Nc1ccc(-c2nc3cc(Cl)ccc3o2)cc1`, the inhibition was 51% (active).

Turning to `CC(=O)N1N=C(c2ccc(N(C)C)cc2)CC1c1ccccc1` (stereo unspecified), the inhibition is 11%.

In the case of `COc1ccc(C2/C(=C(/O)c3ccc(Cl)cc3)C(=O)C(=O)N2CCCC(=O)O)cc1` (stereo unspecified), the inhibition was 4%.

`CC1=C(C#N)C(=O)NC(=O)/C1=C\c1ccc(-c2cccc(Cl)c2)o1`: the inhibition was 33%.

Consider `O=C1NC(=S)S/C1=C/c1cc(Br)ccc1O`, for which the inhibition is 24%.

On to `C=C(C)c1cccc(C(C)(C)NC(=O)NCc2ccccn2)c1`, for which the inhibition is 0%.

In the case of `O=C(Nc1ccc(-c2nc3ccccc3o2)cc1)c1ccc2ccccc2c1`, the inhibition was 43%.

On to `O=C1NC(=S)S/C1=C\c1ccc(-c2ccc(Cl)c(C(=O)O)c2)o1`, for which the inhibition is 18%.

Regarding `O=C(N/N=C/c1ccc(Cl)cc1Cl)c1cc(Br)ccc1O`, the inhibition was 0%.
